# Assay outcomes from PubChem.
# Sampled rows, rich in hits. Any-hit rate of the full collection: about 19%.
# HepG2 tox: HepG2 cytotoxicity, counter-screen for TGF-b inhibitors; HepG2 CAGA-GFP viability, ATP luminescence, 18 h; Potency, µM (titrated, usually from 46.1 µM), without a hit: at the highest dose activity change, negative = cytotoxicity, hits mostly cytotoxic; 0.76% of 410,000 active; note: potency is the fitted concentration of half-maximal effect
#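 HepG2 CAGA-GFP cells (1000/well, DMEM with 1% FBS) received compound, then TGF-beta at 500 pg/mL final, and were incubated 18 hours at 37 degrees C. Viability was read by CellTiter-Glo luminescence. Media-only wells were set as complete cell-killing and DMSO as no toxicity.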
# TDP1 inh: blocks human tyrosyl-DNA phosphodiesterase 1; 0.28% of 350,000 active; Q9NUW8; recombinant TDP1, AlphaScreen DNA substrate cleavage; Potency, µM (doses to about 130 µM), for inactives: at the top dose activity change, negative = inhibition, hits mostly inhibitors; note: potency is the fitted concentration of half-maximal effect; % is set by controls: 0 for no effect and ±100 for the full control effect; nearly all actives have a fitted effect of over 40% in size
# Target sequence (Q9NUW8 whole entry, looked up): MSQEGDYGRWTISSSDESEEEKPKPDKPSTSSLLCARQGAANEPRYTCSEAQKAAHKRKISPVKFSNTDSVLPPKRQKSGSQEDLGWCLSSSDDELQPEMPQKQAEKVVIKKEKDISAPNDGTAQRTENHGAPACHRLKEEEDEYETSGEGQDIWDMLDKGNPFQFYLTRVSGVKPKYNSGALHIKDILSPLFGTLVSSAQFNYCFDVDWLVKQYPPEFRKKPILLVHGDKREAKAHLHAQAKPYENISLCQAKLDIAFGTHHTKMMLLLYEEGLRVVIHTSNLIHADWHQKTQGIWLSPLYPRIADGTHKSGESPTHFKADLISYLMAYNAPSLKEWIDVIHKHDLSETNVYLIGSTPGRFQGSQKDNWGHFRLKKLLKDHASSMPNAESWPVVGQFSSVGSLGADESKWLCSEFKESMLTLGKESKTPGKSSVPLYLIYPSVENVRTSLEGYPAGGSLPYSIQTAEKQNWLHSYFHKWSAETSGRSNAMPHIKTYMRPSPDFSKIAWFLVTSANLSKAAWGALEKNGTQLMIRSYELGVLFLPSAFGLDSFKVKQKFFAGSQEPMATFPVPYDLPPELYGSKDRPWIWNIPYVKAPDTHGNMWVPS
#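 Compounds were preincubated with Tdp1 (1 nM final) for 15 min at room temperature before substrate (15 nM final) started a 5 min reaction; beads (10 ug/ml final) were then added for 10 min before AlphaScreen detection.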
# DT40 TDP1 no CPT: qHTS for Inhibitors of human tyrosyl-DNA phosphodiesterase 1 (TDP1): qHTS in cells in absence of CPT. DT40 Tdp1-/- hTDP1 cells, no CPT, ATP luminescence, 48 h. 15% of 420,000 active. Potency, µM (titrated, usually from 46.2 µM), for the others: top-dose activity change, negative = growth inhibition, actives largely listed as inhibitors; note: potency is the fitted concentration of half-maximal effect; % is set by controls: 0 for no effect and ±100 for the full control effect; nearly all actives have a fitted effect of over 55% in size
#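 DT40 Tdp1-/-;hTDP1 cells, no CPT (DMSO vehicle only), 400 cells/well; compounds pin-transferred; ≥48 hr, 37 °C; CellTiter-Glo 30 min RT dark, luminescence read.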
# IL1B secr inh: inhibitors of inflammasome signaling (IL-1 beta secretion) | THP-1 LPS/ATP IL-1B secretion, AlphaLISA, 16 h; active compounds read low | activity change, % at 57.5 µM | 4.7% of 360,000 active | AID 743279; in the data active = activity change below about -50%; inconclusive = mostly about -30% to -49%; note: % is set by controls: 0 for no effect and ±100 for the full control effect
#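 THP-1 cells pretreated 1 hr with compounds (up to 57.5 uM final), then stimulated with LPS (250 ng/mL final) plus ATP (1.25 mM final); secreted IL-1B measured by AlphaLISA after 16 hr, decreased signal indicating inhibition.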
# DT40 TDP1 CPT: growth inhibition of DT40 Tdp1-/-;hTDP1 cells with camptothecin (screen for TDP1 inhibitors); Potency, µM (doses to about 46.2 µM), for inactives: at the highest dose activity change, negative = growth inhibition, actives largely listed as inhibitors; 12% of 420,000 active; AID 686979; chicken DT40 Tdp1-/-;hTDP1 cells + 20 nM CPT, ATP luminescence, 48 h; note: potency is the fitted concentration of half-maximal effect; % is set by controls: 0 for no effect and ±100 for the full control effect; nearly all actives have a fitted effect of over 55% in size
#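 Cell growth measured by CellTiter-Glo luminescence after a minimum 48 h, 37 C compound exposure with 20 nM CPT in Tdp1-knockout DT40 cells stably expressing hTDP1, seeded 400/well; qHTS titration format.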
# TGFb SMAD3 inh: blocks TGF-b signaling; HepG2 CAGA-GFP TGF-b/SMAD3 reporter, GFP fluorescence, 18 h; TGF-beta stimulated, 500 pg/mL final; Potency, µM (titrated, usually from 46.1 µM), without a hit: top-dose activity, negative = inhibition, hits mostly inhibitors; 1.2% of 410,000 active; AID 588855; note: potency is the fitted concentration of half-maximal effect; % is set by controls: 0 for no effect and ±100 for the full control effect; nearly all actives have a fitted effect of over 65% in size
#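 Smad-responsive CAGA-GFP expression was quantified in HEPG2 cells exposed to compounds and 500 pg/mL final TGF-beta for 18 h at 37 degrees C; unstimulated wells defined full inhibition.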
# * = called active by the depositor; u = inconclusive; x = not tested or not shown; ! = a repeat was not active; [ ] = remark or other dose. Unless noted, calls come from the whole dose curve; as a rule, active = well fitted curve in the direction sought with a large enough effect; inconclusive = small, poorly fitted or top-dose-only effect, or another doubt; inactive = no such curve, though single readings can be large; an effect the other way counts as inactive or inconclusive.
SMILES,HepG2 tox,TDP1 inh,DT40 TDP1 no CPT,IL1B secr inh,DT40 TDP1 CPT,TGFb SMAD3 inh
Cc1ccc(N2CCN(C(=O)c3c4c(nc5ccccc35)C(=O)N(C3CCCCC3)C4)CC2)c(C)c1,7%,6%,10µM*,x,9.2µM*,49%
CCN(CC)C(=O)c1sc2c(c1C)c(=O)n(CCc1ccccc1)c(=O)n2Cc1cc(C)ccc1C,0%,2%,2%,x,-1%,-3%
COc1ccc(NC(=O)CN2CCN(CC(=O)Nc3ccccc3OC)CC2)c(OC)c1,0%,x,-8%,18,-4%,9%
CC(C)CC1NC(=O)c2ccccc2-n2c1nc1ccc(F)cc1c2=O (stereo not drawn),x,0%,x,x,x,x
Cc1ccc2nc(N(CCCN(C)C)C(=O)c3ccc4ncsc4c3)sc2c1,-37%,3%,u,0,16µM*,2%
Cc1cccc(NC(=O)Nc2cccc3ccccc23)c1,6%,2%,2%,-23,-1%,-19%
COc1cccc(-c2cc(C(F)(F)F)n3nc(C(=O)N4CCCCC4c4cccnc4)cc3n2)c1 (stereo not drawn),-22%,1%,16µM*,-72*,16µM*,-29%
CCOC(=O)C1CCC(CN(Cc2cccc(Br)c2)S(=O)(=O)c2ccc(Cl)cc2)CC1 (stereo not drawn),4%,-3%,21µM*,x,29µM*,-12%
C=CCn1c(=N)n(CC(=O)OC)c2ccccc21,5%,3%,-2%,20,2%,11%
CC(=O)C1=CCC(c2ccccc2)N(S(=O)(=O)c2cccc(C)c2)C1 (stereo not drawn),-9%,x,13µM*,-17,16µM*,u
CCc1ccccc1N(CC(=O)NC(C)(C)C)C(=O)CCC(=O)Nc1ccccn1,-9%,x,-15%,-1,-6%,3%
Cc1ccc(S(=O)(=O)c2[nH]c(-c3ccccc3)nc2SCCC(=O)O)cc1,3%,6%,1%,x,4%,14%
CC(C)=CCC/C(C)=C/COc1c2occc2cc2ccc(=O)oc12,-60%,20µM*!,u,37,u,-14%
CCOC(=O)c1c(C)[nH]c(C(=O)OCC(=O)Nc2cc(C)nn2-c2ccccc2)c1C,-13%,x,18µM*,-11,u,-27%
COc1ccc(OC)c(NC(=O)CSc2ncccc2C(=O)O)c1,4%,3%,-4%,16,7%,-3%
Cc1cc(/C=C(\C#N)C(=O)NCCc2c[nH]c3ccccc23)c(C)n1C,-23%,8%,u,u,u,0%
O=C(C1CCCN(c2ncnc3c2nc2n3CCCCC2)C1)N1CCN(c2ccc(Cl)cc2)CC1 (stereo not drawn),-2%,8%,u,-1,u,u
O=C(NCc1nnc(SCC(=O)N2CCN(c3ccccc3)CC2)o1)c1ccc(F)cc1,9%,5%,21µM*,51,u,4%
CCOC(=O)C1CCC(CN(Cc2ccccc2)S(=O)(=O)c2ccc(Cl)cc2)CC1 (stereo not drawn),-13%,-13%,u,x,u,2%
Cc1ccc(O)c(-c2cc(C(=O)NCc3ccncc3)[nH]n2)c1,-10%,6%,u,13,u,-3%
